Values without a mark were called inactive. Activity calls are given as the source filed them.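 The calls were made as follows: active = inhibition at or above 50% relative to wild type and mutant plate controls; inactive = inhibition below 50%.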

A short description of this assay: inhibitors of Chlamydomonas gravitaxis, primary screen, whole organism, Chlamydomonas reinhardtii, WT vs cilia-less mutant, absorbance, 96-well (AID 463189).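 Also: 0% = wild type cc124 cells in DMSO and 100% = ciliumless bld1 mutant cells.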 The following applies: OD600 absorbance, 2 days, at 10 µM, hits give high values.
The inhibition is the relative decrease from the control value, in per cent. For `Cn1c(=O)c2[nH]c(-c3ccc(S(=O)(=O)O)cc3)nc2n(C)c1=O`, the inhibition was -2.33%.

Turning to `N[C@H](CCC(=O)NCS(=O)(=O)O)C(=O)O`, the inhibition was 4.82%.

With `CCCNC(C)C(=O)Nc1ccccc1C` (stereo not given), the inhibition is 6.52%.

Take `NC12CC3CC(CC(C3)C1)C2`: the inhibition was -2.58%.

Turning to `CCOC(=O)C12CC1/C(=N/O)c1ccccc1O2` (stereo not given), the inhibition was 6.31%.

For the compound `N#CC(Cc1ccc(O)c(O)c1)C(=O)N1CCc2ccccc21` (stereo not given), the inhibition was 0.886%.

Consider `COc1cc(OC)c(/C=C2/C(=O)Nc3ccccc32)c(OC)c1`, for which the inhibition is 6.51%.

As to `CCCCOc1cc(CC2CNC(=O)N2)ccc1OC` (stereo not given), the inhibition was 2.83%.

As for `CN(C)S(=O)(=O)c1ccc2c(c1)/C(=C/c1cc3c([nH]1)CCCC3)C(=O)N2`, the inhibition is 4.39%.

Regarding `NC(=NCc1ccc(Cl)c(Cl)c1)NC(=O)c1nc(Cl)c(N)nc1N`, the inhibition was 7.67%.

Regarding `CCN1CCC[C@H]1CNC(=O)c1cc(S(N)(=O)=O)ccc1OC`, the inhibition was 3.94%.

Consider `O=C1C2C=CC=CC2=NC(=S)N1CCN1CCC(=C(c2ccc(F)cc2)c2ccc(F)cc2)CC1` (stereo not given), for which the inhibition was -0.94%.

As to `O=C(c1ccc(OCCN2CCCCC2)cc1)c1c(-c2ccc(O)cc2)sc2cc(O)ccc12`, the inhibition is 4.7%.

In the case of `CC[C@H](NC(=O)c1c(C)c(-c2ccccc2)nc2ccccc12)c1ccccc1`, the inhibition is 9.84%.

On to `CCN(CC)CCOC(=O)c1ccc(N)cc1`, for which the inhibition was -0.871%.

Turning to `O=C(O)CCC(=O)N1CCCC1C(=O)O` (stereo not given), the inhibition is 0.347%.

For `CCCCCC(O)c1cccc(OCc2ccc3ccccc3n2)c1` (stereo not given), the inhibition is 3.99%.

As for `CCCC(=O)NCCc1c2n(c3ccc(OC)cc13)Cc1ccccc1-2`, the inhibition is -1.81%.

Consider `COC1=C(OC)C(=O)c2ccccc2C1=O`, for which the inhibition was 159% (active).

Consider `O=C(O)C1CCNCC1`, for which the inhibition is 4.95%.

As to `CC(N)=NCCC[C@H](N)C(=O)O`, the inhibition is 5.15%.

For `CN[C@H](CC(=O)O)C(=O)O`, the inhibition was 6.26%.

As for `NC(N)=N/N=C/c1c(Cl)cccc1Cl`, the inhibition is 3.64%.

As for `Oc1ccc(-c2nc(-c3ccc(F)cc3)c(-c3ccncc3)[nH]2)cc1`, the inhibition is 7.36%.

In the case of `OC(CN1CCC(Cc2ccc(F)cc2)CC1)c1ccc(Cl)cc1` (stereo not given), the inhibition was -0.098%.

Regarding `Cc1nc2n(c(=O)c1CCN1CCC(c3noc4cc(F)ccc34)CC1)CCCC2`, the inhibition was 2.59%.

`O=C(c1cc(O)c(O)c([N+](=O)[O-])c1)c1ccccc1F`: the inhibition was -0.57%.

Turning to `CC1=C(C(=O)O)N2C(=O)[C@@H](NC(=O)C(N)C3=CCC=CC3)[C@H]2SC1` (stereo not given in full), the inhibition was 6.7%.

Consider `CN[C@H](CC(C)C)C(=O)N[C@H]1C(=O)N[C@@H](CC(N)=O)C(=O)N[C@H]2C(=O)N[C@H]3C(=O)N[C@H](C(=O)N[C@H](C(=O)O)c4cc(O)cc(O)c4-c4cc3ccc4O)[C@H](O)c3ccc(c(Cl)c3)Oc3cc2cc(c3O[C@@H]2O[C@H](CO)[C@@H](O)[C@H](O)[C@H]2O[C@H]2C[C@](C)(N)[C@H](O)[C@H](C)O2)Oc2ccc(cc2Cl)[C@H]1O`, for which the inhibition was 15.1%.

For the compound `NC(=O)CNCCC(c1ccccc1)c1ccccc1`, the inhibition was -2.16%.

With `O=c1[nH]cnc2[nH]ncc12`, the inhibition is 6.04%.

With `Cc1cccc(C)c1OCC(N)C(C)C` (stereo not given), the inhibition was 9.25%.

As to `NCCC1CCCC(CCN)N1` (stereo not given), the inhibition is 5.08%.

As to `Cc1ccccc1N1CCN(S(=O)(=O)C[C@]23CCC(CC2NC(=O)[C@@H](N)CCS(C)(=O)=O)C3(C)C)CC1` (stereo not given in full), the inhibition is 3.4%.

In the case of `O=C1c2ccccc2-c2n[nH]c3cccc1c23`, the inhibition was 34.8%.

For `COC(=O)C1=C(C)NC(C)=C(C(=O)OCCN(C)Cc2ccccc2)C1c1cccc([N+](=O)[O-])c1` (stereo not given), the inhibition is -0.607%.

With `N[C@@H](CCCC(=O)O)C(=O)O`, the inhibition is 6.53%.

In the case of `Cc1c(CC(C)(C)C(=O)O)n(Cc2ccc(Cl)cc2)c2ccc(F)cc12`, the inhibition was 1.93%.

Consider `OC[C@H]1O[C@@H](n2cnc3c(NC4CCCCC4)ncnc32)[C@H](O)[C@@H]1O`, for which the inhibition is 4.21%.

With `Nc1nc(N)c2nc(CNc3ccc(C(=O)NC(CCC(=O)O)C(=O)O)cc3)cnc2n1` (stereo not given), the inhibition is 10.5%.

For the origin of these results see PubChem BioAssay.
